Source: PubChem BioAssay AID504332 (National Center for Advancing Translational Sciences (NCATS), 2011)
Screen size: about 350,000 compounds; about 31,000 (8.9%) were called active. About 15% were inconclusive and are not listed. The call rests on the fitted dose curve; in most records, active means well fitted inhibition curve with a large enough effect; inconclusive means small, poorly fitted or top-dose-only effect; inactive means no such curve, though single readings can be large or run the other way. What follows is part of a selection rich in actives, with near analogues and random picks from the rest.

Molecular target: Histone-lysine N-methyltransferase EHMT2 (Homo sapiens) (UniProt Q96KQ7)
Sequence (Q96KQ7 913-1193 limits assumed): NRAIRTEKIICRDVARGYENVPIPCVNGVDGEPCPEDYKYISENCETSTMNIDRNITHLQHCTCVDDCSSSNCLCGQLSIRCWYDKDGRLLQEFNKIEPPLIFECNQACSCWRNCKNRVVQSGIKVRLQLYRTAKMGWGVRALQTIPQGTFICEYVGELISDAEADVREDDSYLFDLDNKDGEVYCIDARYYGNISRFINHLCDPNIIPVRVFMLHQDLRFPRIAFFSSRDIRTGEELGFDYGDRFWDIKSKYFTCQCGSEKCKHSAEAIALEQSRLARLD
Assay: qHTS Assay for Inhibitors of Histone Lysine Methyltransferase G9a; further: nearly all actives have a fitted effect of over 75% in size
Details: G9a H3K9 monomethylation, AlphaScreen, 2 h; series mostly up to 59 µM; activity, negative = inhibition: at the top concentration
How it was run: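 G9a (20 nM) was preincubated 15 min with compound, then reacted 2 h at room temperature with 500 nM biotin-H3K9 peptide and 20 µM SAM. Monomethyl-H3K9 detected by AlphaScreen using anti-H3K9me1 antibody.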
On the % scale 0 is the no-effect control and ±100 the full control effect; potency means the concentration at half of the fitted maximal effect.

activity, negative = inhibition, inactive:
COc1cc(/C=C2\SC(=O)NC2=O)ccc1OCc1ccc(Cl)nc1 21.1% [at 2.33 µM], COc1ccc(C(=O)N(Cc2ccccc2)c2ccc(C)cc2)cc1S(=O)(=O)N1CCOCC1 8.07% [at 0.501 µM], CCc1cc(C(=O)Nc2nnc(C3CC3)s2)sc1C 5.21% [at 12.7 µM], COc1ccccc1C(=O)NC(CCSC)C(=O)N1CCN(C(C)=O)CC1 (stereo unspecified) 8.08% [at 12.7 µM], CCOc1ccc(N2C(=O)CSC2=NC#N)cc1 -16.5% [at 12.7 µM], O=C(Nc1cc(C(F)(F)F)ccc1Cl)c1nc2ccccc2nc1N1CCCCC1 -43.5%, CCOc1ccc2c(c1)c(=O)c(S(=O)(=O)c1ccc(C)cc1)cn2CC 6.41% [at 102 µM], COc1ccccc1OCCNC(=O)C(CCSC)NC(=O)COc1ccccc1 (stereo unspecified) 9.08% [at 12.7 µM], COc1ccc(C(=O)CN2C(=O)NC3(CCc4ccccc43)C2=O)c(OC)c1 (stereo unspecified) 2.57%, CCc1ccc(NC(=O)C2CCCN2S(=O)(=O)c2ccc3nc(-c4ccccc4)[nH]c3c2)cc1 (stereo unspecified) -30.7%, CC(Oc1ccc(Br)cc1)C(=O)NCC(c1ccco1)N1CCCCC1 (stereo unspecified) -6.2% [at 102 µM], CCOc1cc(-c2noc(CCCC(=O)NC3CCCCC3)n2)ccc1OC 28.6% [at 102 µM], COc1cc(OC)c(NC(=O)c2cnc(N3CCCC3)nc2C)cc1Cl -4.36% [at 12.7 µM], Cc1cc(C)cc(NC(=O)CCCc2nc(-c3ccccc3Cl)no2)c1 6.38%, O=c1cc(COc2cccc(C(F)(F)F)c2)nc2sc3c(n12)CCCC3 4.72%, Cc1cc(C(=O)OCC(=O)N2c3ccccc3NC(=O)C2(C)C)c(C)n1-c1ccccc1 -19.9%, CCOC(=O)C1CCCN(C(=O)Cn2ncc3c(C)n(Cc4ccc(F)cc4)c(C)c3c2=O)C1 (stereo unspecified) 13%, O=C(CN1CCOCC1)Nc1cc(Cl)ccc1Cl 53.9%, O=C(c1cccc(Br)c1)N1CCN(Cc2cc(=O)n3nc(-c4ccccc4)sc3n2)CC1 -15.5%, Cc1ccc(NC(=O)c2cn3c4c(ccc(Cl)c4c2=O)OC(C)C3)cc1C (stereo unspecified) -24.9%, Nc1ccc2c3c(cccc13)C(=O)NC2=O 29.3% [at 12.7 µM]

Potency, inactive:
Cc1cc2c(cc1S(=O)(=O)CCC(=O)Nc1ccc(OC(F)(F)F)cc1)OCC(=O)N2

Potency, active:
COc1ccc(N/N=C2/CCCCC2=O)cc1 10 µM, OC(COc1cccc2ccccc12)CN1CCN(c2ccccn2)CC1 (stereo unspecified) 50.1 µM, Cc1csc(NC(=O)NC2(C(F)(F)F)Oc3ccccc3O2)n1 2 µM, O=C(N/N=C/c1cc(Cl)cc([N+](=O)[O-])c1O)C(O)(c1ccccc1)c1ccccc1 28.2 µM
